Laboratory results reported in PubChem BioAssay AID686978 (National Center for Advancing Translational Sciences (NCATS), 2013).
Screen size: about 420,000 compounds; about 64,000 (15%) were called active. Another 27% or so got no clear call; they are omitted. The call rests on the fitted dose curve; in most records, active means well fitted inhibition curve with a large enough effect; inconclusive means small, poorly fitted or top-dose-only effect; inactive means flat fitted curve, though single readings scatter. Only a sample is shown. Entries that show only a call come without a potency.

Assay: qHTS for Inhibitors of human tyrosyl-DNA phosphodiesterase 1 (TDP1): qHTS in cells in absence of CPT; further: nearly all actives have a fitted effect of over 55% in size
Conditions: DT40 Tdp1-/- hTDP1 cells, no CPT, ATP luminescence, 48 h; activity change, negative = growth inhibition: at 46.2 µM (top of the series)
Outline: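 A cellular qHTS used chicken DT40 cells lacking endogenous Tdp1 but carrying stably transfected human TDP1. Compounds were applied without camptothecin, and cell growth kinetics were judged by ATP-dependent luminescence after ≥48 hr.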
Potency means the concentration at half of the fitted maximal effect.

| Compound | Potency |
| --- | --- |
| Cc1csc(SCC(=O)Nc2sccc2C#N)n1 | inactive |
| Cc1nnc(NC(=O)CSc2nccn2-c2cccc(C)c2C)s1 | 3.26 µM (active) |
| COc1ccc(CCNc2ncnc3nc[nH]c23)cc1OC | 11.6 µM (active) |
| COc1ccccc1CNC(=O)CS(=O)(=O)c1cccc2nsnc12 | inactive |
| O=C(/C=C/c1ccccc1Cl)Nc1ccc(S(=O)(=O)Nc2ncccn2)cc1 | inactive |
| O=c1[nH]c2ccccc2s1 | inactive |
| NC(=O)CC(NC(=O)Cc1cccc2ccccc12)c1ccc(NCc2cc(F)ccc2F)c([N+](=O)[O-])c1 (stereo not drawn) | 29.1 µM (active) |
| O=C(Nc1ccccc1)C1CCN(C(=O)c2ccc(Br)cc2)CC1 | inactive |
| Cc1ccccc1C(=O)O | inactive |
| CCCCCCN1CCN(C2CN(Cc3cn(CCCCCC)nn3)S(=O)(=O)C2)CC1 (stereo not drawn) | 20.6 µM (active) |
| C#CCNc1ccc(C(=O)OCC)cc1 | inactive |
| Cc1cccc(OCCNC(=O)CSc2ccc(C(F)(F)F)cc2[N+](=O)[O-])c1 | 16.4 µM (active) |
| CC[C@]12c3[nH]c4ccc(Cl)cc4c3CCN1C(=O)[C@@H](CC(=O)NCCCOC)C[C@@H]2C(=O)N1CCN(C(=O)C2CC2)CC1 | inactive |
| COC(=O)c1ccccc1SC1CC(=O)N(c2cccc(C)c2)C1=O (stereo not drawn) | 8.2 µM (active) |
| O=C(NCC(=O)N(CC1CCCO1)C(C(=O)NC1CCCCC1)c1ccccc1)c1ccco1 (stereo not drawn) | inactive |
| Cc1ccc(OCC(=O)OC(C)CN(C)Cc2ccccc2)cc1 (stereo not drawn) | inactive |
| CN(C)C(=O)c1cc(Br)ccc1Cl | inactive |
| Cc1cc([N+](=O)[O-])ccc1NC1CCCC1 | inactive |
| CCCCNC(=O)CCn1c(=S)[nH]c2cc3c(cc2c1=O)OCO3 | inactive |
| CN(Cc1nc(-c2cnccn2)no1)Cc1n[nH]c2c1CCCCC2 | inactive |
| COc1ccc(CC(NC(C)=O)C(=O)NC2CCN(C(=O)c3ccc(OC)c(OC)c3)CC2)cc1OC (stereo not drawn) | inactive |
| Cc1cc(C)c(C#N)c(N2CCC(C(N)=O)CC2)n1 | inactive |
| COc1ccc(NC(=O)NN2CCN(C)CC2)c(OC)c1 | inactive |

| Compound | Potency |
| --- | --- |
| COc1ccc(C(=O)NN(C)c2nc(-c3ccccc3)cc(C)c2S(C)(=O)=O)cc1 | 18.4 µM (active) |
| COc1cccc(-c2nc(CS(=O)(=O)CC(=O)N3CCN(c4cc(C)ccc4C)CC3)c(C)o2)c1 | 3.66 µM (active) |
| Cc1ccc(S(=O)(=O)N2C[C@H]3C(=O)C[C@@H](c4cccc5ccccc45)N(S(=O)(=O)c4ccc(C)cc4)[C@H]3C[C@H]2c2ccc(Cl)cc2)cc1 | inactive |
| CCc1c(O)nc(SCC(=O)N2CCCCC2)n(-c2ccccc2C)c1=O | inactive |
| NC(=O)c1ccc(NC(=O)COC(=O)C(Cc2ccccc2)NC(=O)c2ccccc2)cc1 (stereo not drawn) | inactive |
| CC(=O)c1cccc(NC(=O)C2CCCN(S(=O)(=O)c3cccc4nonc34)C2)c1 (stereo not drawn) | inactive |
| NC(=O)C1CCN(C(=O)c2cccc(NC(=O)c3nsc4ccccc34)c2)CC1 | 16.4 µM (active) |
| O=C(Nc1nncs1)c1ccccc1NS(=O)(=O)c1cccs1 | inactive |
| O=C(CN1C(=O)NC2(CCCCCCC2)C1=O)NCc1ccc(F)cc1 | inactive |
| O=C(c1cccnc1)N(Cc1ccccc1)C(=O)c1cccnc1 | inactive |
| Cc1ccn2c(Nc3ccc4c(c3)OCCO4)c(-c3ccc(C)s3)nc2c1 | inactive |
| Cc1ccc(C(CNC(=O)Nc2cccc(C)c2)N2CCN(C)CC2)cc1 (stereo not drawn) | inactive |
| CCN1CCN(c2ncnc3c2cnn3-c2ccc(C)c(C)c2)CC1 | 18.4 µM (active) |
| COc1ccc(N2C(=O)CCC(C(=O)Nc3ccccn3)C2c2ccc(OC)c(OC)c2)cc1 (stereo not drawn) | inactive |
| COc1ccccc1NC(=O)C[n+]1ccccc1 | inactive |
| ClC1(Cl)CC1CSc1ncn[nH]1 (stereo not drawn) | inactive |
| Cc1cc(C)cc(N(C(C)C(=O)Nc2c(C)n(C)n(-c3ccccc3)c2=O)S(C)(=O)=O)c1 (stereo not drawn) | inactive |
| C[C@@H]1CN([C@@H](C)CO)C(=O)CCCn2cc(nn2)CO[C@H]1CN(C)S(=O)(=O)c1ccc(-n2cccn2)cc1 | inactive |
| CC(OC(=O)CN1C(=O)COc2ccccc21)C(=O)NCc1ccc(F)cc1 (stereo not drawn) | inactive |
| Cc1cc2c(c(=O)n1Cc1ccco1)C(c1ccccc1)C(C#N)=C(N)O2 (stereo not drawn) | inactive |
| Cc1csc(NC(=O)CSc2nnc(-c3cccnc3)o2)n1 | inactive |
| COc1cc(SC)ccc1C(=O)NCCOc1ccccc1Cl | inactive |
| Cc1ccc(C(NC(=O)N2CCCC2)C(Cl)(Cl)Cl)cc1F (stereo not drawn) | 20.6 µM (active) |

| Compound | Potency |
| --- | --- |
| CC1(C)CC(CCC(=O)Nc2ccccc2Cl)C(=O)O1 (stereo not drawn) | inactive |
| CCc1ccc(N2CC(C(=O)NC3=NCCS3)CC2=O)cc1 (stereo not drawn) | inactive |
| COC(=O)NNC1=CC(=O)CC(C)(C)C1 | inactive |
| COCCN(CCOC)S(=O)(=O)c1ccc(/C(O)=C(\C#N)c2nc3ccccc3[nH]2)cc1 | inactive |
| CCOC(=O)N1CCC(N2Cc3cccc(C(=O)Nc4ccc(S(=O)(=O)N(CC)CC)cc4)c3C2=O)CC1 | inactive |
| COc1ccc(CCNC2=C(Cl)C(=O)N(Cc3ccccc3)C2=O)cc1OC | 20.6 µM (active) |
| COc1ccc(C)cc1S(=O)(=O)NC1CCCCC1 | inactive |
| Cc1cccc(NC(=O)CSc2nnc(-c3ccco3)o2)c1 | inactive |
| CC(C)(C)c1ccc(C(=O)NNC(=O)Cc2ccccc2)cc1 | inactive |
| CCOc1ccc(-n2c(SCC(N)=O)nnc2-c2ccco2)cc1 | inactive |
| Cc1ccc(S(=O)(=O)N(C)C)cc1NC(=O)c1n[nH]c(=O)c2ccccc12 | 23.1 µM (active) |
| O=C(C[C@@H]1C/C=C\CCC(=O)OC[C@@H]2CCCN2C1=O)NCCO | inactive |
| Cn1c(=O)c(Sc2ccc(Cl)cc2)c(O)c2ccccc21 | inactive |
| CCOC(=O)c1cc(OC(=O)c2ccccc2Cl)n(-c2ccccc2)n1 | inactive |
| CN(c1ccc(O)cc1)c1nc(-c2cccnc2)cs1 | inactive |
| COc1ccc(CNC(=O)COC(=O)c2sccc2C)cc1OC | inactive |
| O=C(CNS(=O)(=O)c1ccccc1)NCC(=O)OCc1ccccc1F | inactive |
| CC1(C)CC(O)C(CCC(O)c2ccccc2)C(C)(C)N1 (stereo not drawn) | inactive |
| O=C(NCCN1CCOCC1)c1cnn(-c2nccc(-c3cccs3)n2)c1C1CC1 | inactive |
| CC(C)Oc1ccc(CN2CCC2(C)C(=O)NCc2ccc(C(F)(F)F)cc2)cc1 (stereo not drawn) | 14.6 µM (active) |
| COc1cc2nc(N3CCCN(C)CC3)nc(NC3CC3)c2cc1OC | 10 µM (active) |
| O=C(c1ccc(NS(=O)(=O)c2ccc3[nH]c(=O)[nH]c3c2)cc1)N1CCCCC1 | inactive |
